Test [1] is described as follows: NCI Yeast Anticancer Drug Screen. Data for the rad50 strain (AID 155).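 Further: 0% = growth of vehicle-only cultures of the same strain.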 As to conditions: S. cerevisiae rad50 strain growth inhibition; at 50.0 µM; stronger effect = higher value. In outline:
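Vehicle-treated cultures provide the reference for the growth inhibition reported for compound-exposed, repair-deficient yeast.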

A short description of test [2]: NCI Yeast Anticancer Drug Screen. Data for the mec2-1 strain (AID 157). The following applies: S. cerevisiae mec2-1 strain, at 50.0 µM, stronger effect = higher value. The essentials: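 Each compound was tested on mec2-1 yeast, a strain altered in DNA damage repair or cell cycle control. Growth inhibition is reported relative to vehicle.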
Test [3] in a line: NCI Yeast Anticancer Drug Screen. Data for the sgs1 mgt1 strain (AID 161).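 Further: 0% = growth of cultures given vehicle only.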 As to conditions: S. cerevisiae sgs1 mgt1 strain, at 50.0 µM, stronger effect = higher value. In outline:
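Genetically altered yeast, compound exposure, growth inhibition relative to vehicle.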

The nature of test [4]: NCI Yeast Anticancer Drug Screen. Data for the cln2 rad14 strain (AID 165).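 Further: 0% = growth equal to vehicle treated cultures.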 As to conditions: S. cerevisiae cln2 rad14 strain, at 50.0 µM, stronger effect = higher value. In outline: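 Test compounds were added to cln2 rad14 yeast cultures; inhibition of growth was then determined by comparison with vehicle treatment.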
The nature of test [5]: NCI Yeast Anticancer Drug Screen. Data for the bub3 strain (AID 167). As to conditions: S. cerevisiae bub3 mutant strain, at 50.0 µM, stronger effect = higher value. In outline:
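Mutant yeast screening strain plus compound; vehicle-treated cultures serve as the 0% inhibition reference.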

Test [6] can be described thus: NCI Yeast Anticancer Drug Screen. Data for the mlh1 rad18 strain (AID 175). The following applies: S. cerevisiae mlh1 rad18 strain growth inhibition; at 50.0 µM; stronger effect = higher value. In outline:
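Inhibition values reflect reduced growth of mutant yeast versus vehicle-treated controls following compound exposure; the mutations affect DNA damage repair.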

This is part of a sample that, as a whole, favours compounds with a hit. Of some 79,000 tested, about 15% had one in any assay. Unmarked numbers belong to inactive results. The source made the active and inactive calls. No stated cut-off is given here; in the data, active means growth inhibition above about 70%; inactive means the rest.

On to `Fc1ccc(N=C2c3ccccc3-c3ccccc32)cc1`, for which the growth inhibition in test [1] is 6.35%; in test [2], -1.9%; in test [3], -0.25%; in test [4], 5.3%; in test [5], 1.65%; in test [6] it was 1.15%.

With `O=N[C@@H]1CCC[C@H](Cl)C1`, the growth inhibition is 3.95% in test [1]; -6.65% in test [2]; -0.1% in test [3]; 17.2% in test [4]; 5.75% in test [5]; 15.6% in test [6].

Consider `CC1CN=C(c2ccccc2)C(c2ccccc2)=N1` (stereo not given), for which the growth inhibition in test [1] was -24.2%; in test [2] it was 1.3%; in test [3], -6.4%; in test [4], -6.15%; in test [5] it was -12.5%; in test [6] it was -22.3%.

In the case of `COC(c1ccccc1)(c1ccccc1)c1cc(NS(=O)(=O)c2ccccc2)ccc1NS(=O)(=O)c1ccccc1`, the growth inhibition in test [1] was 14.2%; in test [2], 3.9%; in test [3] it was 13%; in test [4] it was -17.1%; in test [5], -4.7%; in test [6], 8.05%.

In the case of `BrC1CC2CC1C1C2CC2OC21` (stereo not given), the growth inhibition in test [1] was -26.9%; in test [2], -12.7%; in test [3], -22.4%; in test [4], -3.9%; in test [5], 9.2%; in test [6], -48.2%.

For the compound `O=c1[nH]c(=O)n(COCc2ccccc2)c2ccccc12`, the growth inhibition was 5.1% in test [1]; -12.2% in test [2]; 65.2% in test [3]; 12.7% in test [4]; 37.7% in test [5]; -18.4% in test [6].

As for `O=C1NC(=O)C(c2ccc(O)cc2)N1` (stereo not given), the growth inhibition in test [1] is -21.1%; in test [2] it was -14.8%; in test [3] it was -4.6%; in test [4] it was -30.9%; in test [5], 0.2%; in test [6] it was -10.2%.

For `CSc1nnc(CF)c(=O)[nH]1`, the growth inhibition was -1.4% in test [1]; -1.35% in test [2]; -12.3% in test [3]; -4.2% in test [4]; -7.05% in test [5]; -14.4% in test [6].

Take `CCN(CC)c1ccc(NCC(O)c2cc(Cl)ccc2OC)cc1` (stereo not given): the growth inhibition is -11.8% in test [1]; -5.75% in test [2]; 15.6% in test [3]; 22.8% in test [4]; -6.3% in test [5]; -1.65% in test [6].

`O=C(Nc1cccc(C(F)(F)F)c1)OCCOc1ccc(Cl)cc1`: the growth inhibition in test [1] was 99.2% (active); in test [2] it was 99.3% (active); in test [3], 99.2% (active); in test [4], 98% (active); in test [5], 99% (active); in test [6], 98% (active).

For `CC1(C)CC2(C)OC3(C)CC(C)(C)OC3(C)OC2(C)O1` (stereo not given), the growth inhibition is 0.05% in test [1]; 6.45% in test [2]; 8.55% in test [3]; -34.2% in test [4]; 22.4% in test [5]; -10.3% in test [6].

Regarding `N#Cc1c(CC(=O)O)cc(=O)n2c1[nH]c1ccccc12`, the growth inhibition in test [1] was -13.9%; in test [2], -12.9%; in test [3] it was -1.9%; in test [4], 13.4%; in test [5], -11.9%; in test [6], -10.3%.

With `C=C(C)C(O)CC(C)C` (stereo not given), the growth inhibition in test [1] was -8.6%; in test [2], 13.9%; in test [3] it was -15.2%; in test [4] it was 7.65%; in test [5], 2.95%; in test [6], 0.2%.

As for `COc1ccc2oc(=O)c(-c3csc(-c4ccccc4)n3)cc2c1`, the growth inhibition is 13.6% in test [1]; 5.85% in test [2]; -5.5% in test [3]; 1.25% in test [4]; -24.4% in test [5]; -45.2% in test [6].

With `CN(C)CCCCC(C#N)(c1ccccc1)c1ccccc1`, the growth inhibition in test [1] is 16.3%; in test [2], 18.8%; in test [3], 16.6%; in test [4] it was 12.7%; in test [5], 26.5%; in test [6], 38.5%.

As for `CS/C(=N\S(=O)(=O)c1cc(C)c(Cl)cc1Cl)NNc1cnc2ccccc2n1`, the growth inhibition in test [1] was -12.1%; in test [2], -23.4%; in test [3], -7.1%; in test [4], 11.9%; in test [5], -17.2%; in test [6] it was 1.7%.

Consider `CC(c1ccccc1)C1OCCO1` (stereo not given), for which the growth inhibition was -7.45% in test [1]; -27.4% in test [2]; -15.8% in test [3]; -30.8% in test [4]; -28.2% in test [5]; 28.7% in test [6].

With `Cc1c[nH]c2nc(C)n(-c3ccc(F)cc3)c(=N)c12`, the growth inhibition was 4.1% in test [1]; 2.4% in test [2]; -9.05% in test [3]; -14.6% in test [4]; 5.3% in test [5]; 5.3% in test [6].

Regarding `O=S(=O)(O)C(O)C(F)(F)C(F)(F)C(F)(F)F` (stereo not given), the growth inhibition is 16.2% in test [1]; -1.75% in test [2]; 22.9% in test [3]; -37.8% in test [4]; -30.6% in test [5]; 19.9% in test [6].

For `Nc1cc([N+](=O)[O-])ccc1N1C(=O)CCCC1=O`, the growth inhibition in test [1] is -15.2%; in test [2], -4.95%; in test [3] it was -10.1%; in test [4] it was -5.8%; in test [5], 5.85%; in test [6] it was 12.4%.
